This is an account of results in PubChem BioAssay AID2066 (NMMLSC, 2009).

Hit rate of the full screen: of about 320,000 compounds, about 50 (0.02%) were called active. The list comes from a sample in which actives are over-represented; it also holds similar structures and randomly drawn compounds. Unmarked numbers belong to inactive results.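 How the source made its calls: active means GFP response relative to DMSO above a set limit, near screen average plus 3 SD (cut at about 150% in these data); inconclusive means fewer than 70 cells counted for the yeast strain; inactive means the rest.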

This test can be described thus: modulators of AGP1-GFP expression in yeast TOR pathway, primary screen, cell-based, multiplex flow cytometry, S. cerevisiae, MLPCN library (AID 2066).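 Further: median GFP channel fluorescence of the gated AGP1 strain per well.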 Conditions: 3 h, at 10 µM, active compounds read high, GFP as percent of DMSO wells.
Regarding `COc1cccc(C(=O)Nc2cc3c(cc2Br)OCCCO3)c1`, the GFP response vs DMSO was 92%. The result for `O=C(O)c1cccc(S(=O)(=O)N2CC=C(c3ccccc3)CC2)c1` reads 101%; that for `CCOC(=O)c1ccccc1NC(=O)c1c(N)n(C)c(=O)[nH]c1=O`, 87.3%.

As for `O=C(Nc1c2c(nn1-c1cccc(Cl)c1)CS(=O)(=O)C2)c1cccs1`, the GFP response vs DMSO was 90.9%. With `CCN1C(=O)N[C@@H](c2ccccc2)[C@H](C(C)=O)[C@H]1C` the figure was 81.1%. In the case of `CCOC(=O)N1CCC(NC(=O)CN2C(=O)COc3ccc(C(C)(C)C)cc32)CC1`, the GFP response vs DMSO was 88.7%. On to `CC(c1ccccn1)N(C)C(=O)c1ccc2nc(Cc3cccc(Cl)c3)oc2c1` (stereo not drawn), for which the GFP response vs DMSO was 103%. The result for `O=C(CN1CCN(S(=O)(=O)c2cc(Cl)ccc2Cl)CC1)c1ccc(O)c(O)c1` reads 94.9%; that for `Cc1ccc(NC(=O)Cn2cccc2C2=NC(c3ccccc3)CO2)c(C)c1` (stereo not drawn), 103%; that for `Cc1ccc(C)c(NC(=O)CCC(=O)N/N=C2/CC(=O)CC(C)(C)C2)c1`, 96.2%. With `CCOc1ncccc1C(=O)OCC(=O)Nc1cccc(S(=O)(=O)N2CCCCCC2)c1` the figure was 100%.

In the case of `Cc1ccc(S(=O)(=O)NC2CCCCCC2)cc1`, the GFP response vs DMSO is 103%. Consider `Cc1ccc2cc(C)c(N3CCC(C)CC3)nc2c1`, for which the GFP response vs DMSO is 108%. As to `O=C(NCc1ccc(F)cc1)C1CCN(C(=O)Nc2ccc(F)cc2)CC1`, the GFP response vs DMSO is 96.4%.

Take `CC1(C)NC(=O)N(CC(=O)N2CCN(S(=O)(=O)c3ccccc3F)CC2)C1=O`: the GFP response vs DMSO is 95.5%.

In the case of `S=c1nc2ccccc2c2nc(-c3cccnc3)[nH]n12`, the GFP response vs DMSO was 102%. With `COc1ccccc1OCc1ccc(C(=O)NC(C)c2ccccc2)o1` (stereo not drawn) the figure was 95.8%. Consider `O=C(Nc1nccs1)c1cc(S(=O)(=O)N2CCOCC2)c(Cl)cc1Cl`, for which the GFP response vs DMSO was 100%. The result for `CC(C)(C)c1ccc(C(=O)N2CCN(CCNC(=O)C(=O)Nc3ccc(F)cc3)CC2)cc1` reads 100%. With `O=C(CCc1[nH]c2ccccc2c1Sc1ccccc1)N(CCO)CCO` the figure was 99.2%. The result for `Cn1nccc1C(=O)NC1CCCc2c1cnn2-c1ccc(F)cc1F` (stereo not drawn) reads 95.7%; that for `CCOC(=O)C1C(=O)NCC1c1ccccc1` (stereo not drawn), 109%.

In the case of `COCCn1c(SCC(=O)Nc2ccccc2F)nc2c(c1=O)SCC2`, the GFP response vs DMSO was 96.5%.

For `CC(C)C[C@H](NC(=O)NCCc1ccc(Cl)cc1)C(=O)O`, the GFP response vs DMSO was 99.6%. With `O=C1[C@@H]2C(c3cccnc3)=NO[C@@H]2C(=O)N1c1ccc(Cl)cc1Cl` the figure was 112%. With `O=C(Nc1cc(S(=O)(=O)N2CCOCC2)ccc1N1CCOCC1)c1c(F)cccc1Cl` the figure was 103%; with `CCOC(=O)C(C)n1cnc2scc(-c3ccc(C)c(C)c3)c2c1=O` (stereo not drawn), 93.8%. With `CC(Sc1nnc(Cc2ccc([N+](=O)[O-])cc2)o1)C(N)=O` (stereo not drawn) the figure was 97.7%; with `CCOc1ccc(C2NC(=S)NC3=C2CCc2ccccc23)cc1` (stereo not drawn), 103%. Regarding `C/C=C/c1ccc(OCC(=O)NNC(=O)CN(C)S(=O)(=O)c2ccc(C)cc2)c(OC)c1`, the GFP response vs DMSO was 91.6%. With `CC(C)c1ccc(NC(=O)CCN2C(=O)c3ccc([N+](=O)[O-])cc3C2=O)cc1` the figure was 111%; with `CC(=O)C[C@H](O)CC(=O)[C@@H]1OC(=O)[C@@H](C)C/C=C\Cc2ccccc21`, 98.2%; with `Cc1ccc(C(=O)Nc2ccn(C)n2)cc1`, 102%. With `CCc1ccc(-c2cc3c(=O)n(CC(=O)NCCCN4CCN(Cc5ccccc5)CC4)nc(C)n3n2)cc1` the figure was 102%; with `O=C(OCC(=O)N1CCN(C(=O)c2ccco2)CC1)c1ccc(Cl)c(Cl)c1`, 103%; with `C=CCNC(=S)/N=c1/ccccn1Cc1ccccc1`, 108%. The result for `CCCCN(C(=O)c1ccc2ccccc2c1)c1c(N)n(CCCC)c(=O)[nH]c1=O` reads 92.5%. On to `CN(C)C(CNC(=O)c1ccc(OCc2cn3ccccc3n2)cc1)c1ccco1` (stereo not drawn), for which the GFP response vs DMSO is 97.7%. With `Cc1cccc(CSc2nc3c(c(=O)n2C)SCC3)c1` the figure was 91.2%; with `Cc1cccc(C)c1NC(=O)C1(N(C(=O)c2ccccn2)c2ccc(O)cc2)CCCCC1`, 97.2%. With `CCn1cc(C(=O)N2CC(C)CC(C)C2)c(=O)c2cc(S(=O)(=O)N3CCCC3)ccc21` (stereo not drawn) the figure was 93.8%; with `COc1cc(C)ccc1OCC(=O)OCC(=O)c1ccc[nH]1`, 100%.

With `CC(=O)Nc1ccc(Nc2nc3c(S(=O)(=O)c4ccc(C)c(C)c4)nnn3c3ccccc23)cc1`, the GFP response vs DMSO was 100%.

Turning to `CCC(C)(C)NC(=O)C(c1ccc(O)cc1)N(Cc1ccco1)C(=O)CCC(=O)Nc1ccccn1` (stereo not drawn), the GFP response vs DMSO was 100%. The result for `CCN(CC)CCNS(=O)(=O)c1ccc(/C=C/C(=O)O)cc1` reads 98.4%; that for `COc1ccc(S(=O)(=O)N(C)C[C@@H]2Oc3ccc(NS(=O)(=O)c4cn(C)cn4)cc3C(=O)N([C@@H](C)CO)C[C@@H]2C)cc1`, 91.3%; that for `COC(=O)c1sccc1-n1cccc1C(=O)C(=O)N1CCCCC1`, 92.6%. The result for `Cc1ccc2c(=O)cc(C(=O)NCCc3ccc(S(N)(=O)=O)cc3)oc2c1C` reads 93.5%; that for `CN(C)N(C)C(=O)C(O)(c1ccccc1)c1ccccc1`, 109%; that for `Cc1cc(C(F)(F)F)nn1CC(=O)N1CCCC1`, 97.4%. The result for `O=C1CCC/C=C/C[C@@H](CC(=O)N(CCO)Cc2ccccc2)C(=O)NC[C@H](c2ccccc2)O1` reads 96.8%; that for `N#Cc1ccccc1NC(=O)COc1c(Br)cc(Br)c2cccnc12`, 96.8%; that for `Cc1ccccc1NC(=O)C(C)c1ccc(-c2ccccc2)c(F)c1` (stereo not drawn), 97.8%. Consider `Cc1c(Cl)c([N+](=O)[O-])nn1Cc1ccc(C(=O)N/N=C\c2cc(Cl)ccc2O)o1`, for which the GFP response vs DMSO was 99.4%.

Turning to `Cc1ccc(C(c2nnnn2CS(=O)(=O)c2ccc(C)cc2)N2CCC(C)CC2)cc1` (stereo not drawn), the GFP response vs DMSO was 91.3%. With `Cc1ccc(Oc2cc(NC(=O)CCCn3nc(C)c([N+](=O)[O-])c3C)cc([N+](=O)[O-])c2)cc1` the figure was 95.5%.

Take `CSc1ccc(S(=O)(=O)NCC(=O)OCC(=O)NC2(C#N)CCCCC2)cc1[N+](=O)[O-]`: the GFP response vs DMSO was 108%.

For the compound `Cc1ccccc1OCC(=O)NNC(=O)c1ccc(-n2cncn2)c([N+](=O)[O-])c1`, the GFP response vs DMSO was 106%.
